Measurements published in PubChem BioAssay (NCATS).
Inconclusive results are not listed. Calls of active or inactive are those of the source. Unless noted, calls come from the whole dose curve; as a rule, active = well fitted curve in the direction sought with a large enough effect; inconclusive = small, poorly fitted or top-dose-only effect, or another doubt; inactive = no such curve, though single readings can be large; an effect the other way counts as inactive or inconclusive.

Key:
[1] = Cell Viability - BJ (AID 421; calls by dose curve;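 note: potency is the fitted concentration of half-maximal effect; cells exposed to compound for 40 hours at 37 °C before readout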); details: BJ fibroblast viability, qHTS
Procedure, shortened: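 Cytotoxicity as drop in intracellular ATP (CellTiter-Glo, 20 min RT) after 40 hr compound exposure of BJ fibroblasts at 37 °C. Titrations scaled between DMSO and 100 uM tamoxifen, Hill-fitted for AC50.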

[2] = Cell Viability - Jurkat (AID 426;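 active = dose-dependent loss of cell ATP signal giving a full or clear fitted curve, ranked by lower potency value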;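 note: potency is the fitted concentration of half-maximal effect; cells exposed to compound for 40 hours at 37 °C before ATP read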); details: qHTS
Procedure, shortened: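 Cytotoxicity taken as drop in cellular ATP (CellTiter-Glo luminescence, 20 min room temperature) after 40 hr, 37C treatment of 5000 Jurkat Clone E6-1 cells per well; concentration-response fitted with Hill equation for AC50.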

[3] = Cell Viability - Hek293 (AID 427;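 active = compounds whose dose-response curve shows a full or clear partial loss of cell viability, called from curve shape rather than a numeric limit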;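 note: potency is the fitted concentration of half-maximal effect; cells exposed to compound for 40 hours at 37 °C before reading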); details: qHTS
Procedure, shortened: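 Luminescent ATP content (CellTiter-Glo, 20 min at room temperature) was measured after a 40 hr, 37 °C compound exposure of HEK293 cells. AC50 values came from Hill-equation fits of qHTS concentration-response data normalized to DMSO and 100 uM tamoxifen.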

[4] = Cell Viability - HepG2 (AID 433; calls by dose curve;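 note: potency is the fitted concentration of half-maximal effect; potency for ATP loss meaning cytotoxicity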); details: qHTS
Procedure, shortened: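 HepG2 hepatocellular carcinoma cells (1500/well) were treated with compounds for 40 h at 37 °C in complete medium; intracellular ATP was read by CellTiter-Glo luminescence. Data were normalized to DMSO and 100 uM tamoxifen, and AC50 came from Hill fits.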

[5] = Cell Viability - MRC5 (AID 434; calls by dose curve;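 note: potency is the fitted concentration of half-maximal effect; potency reflects cytotoxicity seen as loss of intracellular ATP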); details: MRC5 lung fibroblast viability, qHTS
Procedure, shortened: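 AC50 values come from Hill-equation fits of intracellular ATP loss, measured by CellTiter-Glo luminescence. Normal lung fibroblasts (MRC5) had 40 hr compound treatment at 37 C, normalized between DMSO and 100 uM tamoxifen.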

[6] = Cell Viability - SK-N-SH (AID 435; calls by dose curve; note: potency is the fitted concentration of half-maximal effect); details: SK-N-SH neuroblastoma cell viability qHTS
Procedure, shortened: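 SK-N-SH human neuroblastoma cells (1500/well) were exposed to compounds in complete medium for 40 h at 37 °C, and intracellular ATP was then measured by CellTiter-Glo luminescence. AC50 was taken from Hill fits, normalized to DMSO and 100 uM tamoxifen.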

[7] = target: Mitogen-activated protein kinase 10 (Mus musculus) (UniProt Q61831); test: JNK3 AlphaScreen Assay (AID 530; active = well fitted curve in either direction with a large enough effect, not every such curve was filed as active;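 note: kinase came from lysate of stimulated human HepG2 cells; signal reports phosphorylation of biotinylated GST-cJun 1-79 at Ser73 with 10 µM ATP; % is set by controls: 0 for no effect and ±100 for the full control effect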); details: JNK3 lysate, c-Jun phosphorylation; series mostly up to 57.1 µM
Procedure, shortened: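 qHTS titrations with 15 min compound pre-incubation before adding ATP (10 uM final). Read-out: AlphaScreen of Ser73-phosphorylated biotin-GST-cJun using HepG2 lysate JNK3 activated by IL-1β and TNFα.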

[8] = Cell Viability - N2a (AID 540); details: N2a mouse neuroblastoma cell viability; activity change, negative = cytotoxicity: at 92.2 µM (top of the series);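 note: plate controls were DMSO alone for no effect and tamoxifen control for full effect; nearly all actives have a fitted effect of over 45% in size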
Procedure, shortened: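 CellTiter-Glo ATP luminescence, read 20 min after reagent at room temperature, reported viability following 40 h compound treatment at 37 °C. N2a mouse neuroblastoma cells seeded 1500/well; Hill equation gave AC50.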

[9] = Cell Viability - NIH 3T3 (AID 541); details: NIH 3T3 cell viability, qHTS; activity change, negative = cytotoxicity: at 92.2 µM (top of the series);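 note: plate controls were DMSO alone for no effect and tamoxifen positive control for full effect; nearly all actives have a fitted effect of over 25% in size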
Procedure, shortened: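 Intracellular ATP (CellTiter-Glo luminescence, 20 min at room temperature) measured after 40 hr compound exposure at 37 °C of 1000 NIH 3T3 mouse fibroblasts/well in complete medium; AC50 derived by Hill-equation modelling of qHTS concentration-response curves.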

[10] = Cell Viability - HUV-EC-C (AID 542); details: HUV-EC-C endothelial cell viability, qHTS; series mostly up to 92.2 µM; note: % is set by controls: 0 for no effect and ±100 for the full control effect; nearly all actives have a fitted effect of over 35% in size
Procedure, shortened: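 CellTiter-Glo luminescence measured ATP loss in HUV-EC-C cells (1000/well) after 40 hr compound exposure at 37 °C, in complete culture medium. Concentration-response data were Hill-fitted to give AC50.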

[11] = Cell Viability - H-4-II-E (AID 543); details: H-4-II-E rat hepatoma viability; series mostly up to 92.2 µM; note: % is set by controls: 0 for no effect and ±100 for the full control effect; nearly all actives have a fitted effect of over 35% in size
Procedure, shortened: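 CellTiter-Glo luminescence (intracellular ATP) measured after 40 h compound exposure at 37 °C in H-4-II-E rat hepatoma cells seeded at 1500/well. Values are AC50s fitted with the standard Hill equation.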

[12] = Cell Viability - SH-SY5Y (AID 544); details: SH-SY5Y neuroblastoma cell viability; viability change, negative = cytotoxic: at 92.2 µM (top of the series); note: nearly all actives have a fitted effect of over 55% in size
Procedure, shortened: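 Cytotoxicity measured via ATP-dependent luciferase luminescence (CellTiter-Glo) following 40 h, 37 °C exposure of 1500 SH-SY5Y cells per well. Concentration-response data were fitted with the standard Hill equation to give AC50.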

[13] = Cell Viability - Renal Proximal Tubule (AID 545); details: renal proximal tubule cells viability, primary cells of rat origin; series mostly up to 91.7 µM; note: nearly all actives have a fitted effect of over 40% in size
Procedure, shortened: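 Primary rat renal proximal tubule cells (1000/well) were treated with compounds for 40 hr at 37 °C in complete medium. Intracellular ATP was measured by CellTiter-Glo luminescence, and AC50 values came from Hill-equation fits of concentration-response data.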

[14] = Cell Viability - Mesenchymal (AID 546); details: mesenchymal cells viability, qHTS; series mostly up to 91.7 µM;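 note: cells exposed to compound for 40 hours before reading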
Procedure, shortened: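 CellTiter-Glo luminescence (intracellular ATP, 20 min room temperature) after 40 hr compound exposure at 37 °C of 1000 glomerulus-derived human kidney mesenchymal cells/well; AC50 values obtained by fitting qHTS concentration-response data to the Hill equation.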

[15] = Cellular Toxicity (caspase-3) HepG2 (AID 654); details: HepG2 caspase-3 activation, luminescence; series mostly up to 92.2 µM;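 note: cells exposed to compound for 16 hours before reading; 0% = DMSO alone and 100% = caspase signal from 100 µM tamoxifen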
Procedure, shortened: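 Caspase 3/7 activation is measured as a luminescence increase (aminoluciferin substrate) after 16 h compound exposure of human hepatocarcinoma HepG2 cells. AC50 values are Hill fits, scaled between DMSO baseline and 100 uM tamoxifen stimulation.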

[16] = Cellular Toxicity (caspase-3) Jurkat (AID 655); details: Jurkat caspase-3 activation, luminescence; caspase-3 activation: at 92.2 µM (top of the series), DMSO = 0%, tamoxifen = 100%;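 note: cells exposed to compound for 16 h at 37 °C before reading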
Procedure, shortened: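 Jurkat cells (5000/well) in complete medium were treated with compounds for 16 hr at 37 °C, then Caspase-Glo 3/7 luminescence was read after 20 min at room temperature. Data normalized to DMSO (basal) and 100 uM tamoxifen (100%); AC50 from Hill fit.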

[17] = Cellular Toxicity (caspase-3) HUV-EC-C (AID 656); details: HUV-EC-C cells, caspase-3 activation (apoptosis), vehicle = 0, 100 µM tamoxifen = 100%; series mostly up to 92.2 µM
Procedure, shortened: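 HUV-EC-C endothelial cells, 1000/well, were pre-incubated 5 hr at 37°C, then exposed to compounds for 16 hr at 37°C. Caspase-Glo 3/7 luminescence was read after 20 min at room temperature. AC50 came from Hill fits, normalized to DMSO and 100 uM tamoxifen.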

[18] = Cellular Toxicity (caspase-3) SHSY5Y (AID 657); details: SH-SY5Y caspase-3 activation, DMSO zero, 10 µM staurosporine = 100%; series mostly up to 91.7 µM
Procedure, shortened: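 SH-SY5Y human neuroblastoma cells (1500/well) were treated with compounds for 16 h at 37 °C, then Caspase-Glo 3/7 luminescence was read after 1 h at room temperature. Data normalized to DMSO and 10 uM staurosporine; AC50 from Hill fits.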

[19] = Cellular Toxicity (caspase-3) BJ (AID 658); details: BJ fibroblasts, luminescence, normalized: DMSO 0%, staurosporine 100%; series mostly up to 91.7 µM
Procedure, shortened: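 Caspase-Glo 3/7 luminescence, read 1 hr after reagent at room temperature, in normal BJ fibroblasts exposed 16 hours at 37 °C. AC50 values from Hill-equation concentration-response, scaled between DMSO basal and 10 uM staurosporine as 100%.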

[20] = Cellular Toxicity (caspase-3) MRC-5 (AID 659); details: MRC-5 cells, luminescence, normalized: DMSO 0%, 10 µM staurosporine 100%; series mostly up to 91.7 µM
Procedure, shortened: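 Luminescent Caspase-Glo 3/7 read-out (1 h, room temperature) after a 16 h, 37 °C compound exposure of MRC-5 lung fibroblasts at 1500 cells/well. Concentration-response AC50 from Hill equation; 0% DMSO, 100% 10 uM staurosporine.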

CCCCCCCCC/C=C/CC1CC(=O)OC1=O (stereo unspecified)
inactive: Potency [1] > 92 µM | Potency [2] > 92 µM | Potency [3] > 92 µM | Potency [4] > 92 µM | Potency [5] > 92 µM | Potency [6] > 92 µM | outcome [7] | activity change, negative = cytotoxicity [8] 11.9% | Potency [9] | Potency [10] | Potency [11] | Potency [12] | Potency [13] | Potency [14] | Potency [15] | caspase-3 activation [16] 1.29% | outcome [17] | outcome [18] | outcome [19] | outcome [20]

CCC(C)(C)C(=O)O
inactive: Potency [1] > 92 µM | Potency [2] > 92 µM | Potency [3] > 92 µM | Potency [4] > 92 µM | Potency [5] > 92 µM | Potency [6] > 92 µM | outcome [7] | activity change, negative = cytotoxicity [8] 6.55% | Potency [9] | Potency [10] | Potency [11] | Potency [12] | Potency [13] | Potency [14] | Potency [15] | caspase-3 activation [16] -0.0519% | outcome [17] | outcome [18] | outcome [19] | outcome [20]

Cc1ccc2nc(-c3ccc(N)cc3)sc2c1S(=O)(=O)O
inactive: Potency [1] > 92 µM | Potency [2] > 92 µM | Potency [3] > 92 µM | Potency [4] > 92 µM | Potency [5] > 92 µM | Potency [6] > 92 µM | outcome [7] | activity change, negative = cytotoxicity [8] 3.3% | Potency [9] | Potency [10] | Potency [11] | Potency [12] | Potency [13] | Potency [14] | Potency [15] | caspase-3 activation [16] -10.6% | outcome [17] | outcome [18] | outcome [19] | outcome [20]

CCCCCO
inactive: Potency [1] > 92 µM | Potency [2] > 92 µM | Potency [3] > 92 µM | Potency [4] > 92 µM | Potency [5] > 92 µM | Potency [6] > 92 µM | outcome [7] | activity change, negative = cytotoxicity [8] 3.49% | Potency [9] | Potency [10] | Potency [11] | Potency [12] | Potency [13] | Potency [14] | Potency [15] | caspase-3 activation [16] -0.274% | outcome [17] | outcome [18] | outcome [20]

CC(C)=CCl
inactive: Potency [1] > 92 µM | Potency [2] > 92 µM | Potency [3] > 92 µM | Potency [4] > 92 µM | Potency [5] > 92 µM | Potency [6] > 92 µM | outcome [7] | activity change, negative = cytotoxicity [8] 1.02% | Potency [9] | Potency [10] | Potency [11] | Potency [12] | Potency [13] | Potency [14] | Potency [15] | caspase-3 activation [16] -0.417% | outcome [17] | outcome [19] | outcome [20]

CCN(Cc1ccccc1)c1ccccc1
inactive: Potency [1] > 92 µM | Potency [2] > 92 µM | Potency [3] > 92 µM | Potency [4] > 92 µM | Potency [5] > 92 µM | Potency [6] > 92 µM | outcome [7] | activity change, negative = cytotoxicity [8] 15.1% | Potency [9] | Potency [10] | Potency [11] | Potency [12] | Potency [13] | Potency [14] | Potency [15] | caspase-3 activation [16] 1.93% | outcome [17] | outcome [18] | outcome [19] | outcome [20]

CCC(C)=O
inactive: Potency [1] > 92 µM | Potency [2] > 92 µM | Potency [3] > 92 µM | Potency [4] > 92 µM | Potency [5] > 92 µM | Potency [6] > 92 µM | outcome [7] | activity change, negative = cytotoxicity [8] -16.1% | Potency [9] | Potency [10] | Potency [11] | Potency [12] | Potency [13] | Potency [14] | Potency [15] | caspase-3 activation [16] -0.0185% | outcome [17] | outcome [19] | outcome [20]

O=C(O[C@@H](C(=O)O)[C@@H](OC(=O)c1ccccc1)C(=O)O)c1ccccc1
inactive: Potency [1] > 92 µM | Potency [2] > 92 µM | Potency [3] > 92 µM | Potency [4] > 92 µM | Potency [5] > 92 µM | Potency [6] > 92 µM | outcome [7] | activity change, negative = cytotoxicity [8] 4.68% | Potency [9] | Potency [10] | Potency [11] | Potency [12] | Potency [13] | Potency [14] | Potency [15] | caspase-3 activation [16] 1.56% | outcome [17] | outcome [18] | outcome [19] | outcome [20]

OC/C(Br)=C(\Br)CO
inactive: Potency [1] > 92 µM | Potency [2] > 92 µM | Potency [3] > 92 µM | Potency [4] > 92 µM | Potency [5] > 92 µM | Potency [6] > 92 µM | outcome [7] | activity change, negative = cytotoxicity [8] -4.76% | Potency [9] | Potency [10] | Potency [11] | Potency [12] | Potency [13] | Potency [14] | Potency [15] | caspase-3 activation [16] 3.75% | outcome [17] | outcome [18] | outcome [19] | outcome [20]

O=C1OC(=O)c2c(Cl)c(Cl)c(Cl)c(Cl)c21
inactive: Potency [1] > 92 µM | Potency [2] > 92 µM | Potency [3] > 92 µM | Potency [4] > 92 µM | Potency [5] > 92 µM | Potency [6] > 92 µM | outcome [7] | activity change, negative = cytotoxicity [8] 4.39% | Potency [9] | Potency [10] | Potency [11] | Potency [12] | Potency [13] | Potency [14] | Potency [15] | caspase-3 activation [16] 0.457% | outcome [17] | outcome [18] | outcome [19] | outcome [20]

Cc1c(C(=O)O)cccc1[N+](=O)[O-]
inactive: Potency [1] > 92 µM | Potency [2] > 92 µM | Potency [3] > 92 µM | Potency [4] > 92 µM | Potency [5] > 92 µM | Potency [6] > 92 µM | outcome [7] | activity change, negative = cytotoxicity [8] 5.3% | Potency [9] | Potency [10] | Potency [11] | Potency [12] | Potency [13] | Potency [14] | Potency [15] | caspase-3 activation [16] 1.11% | outcome [17] | outcome [18] | outcome [20]
